# Laboratory results published in ChEMBL document CHEMBL3988442, “University of Dundee, Small-Polar-MMV Screening Library” (2021).
# In all, about 48,000 compounds went through this assay and about 13,000 (27%) showed an effect of 50% or more. This is one part of the list.
# Tested on: Wolbachia pipientis
# Experiment: Anti-Wolbachia Cell-Based Screen
# Type: functional
# Design: scale not given: in the data most compounds retested in dose-response had high values
# Details: 5 µM
row,SMILES,Percent Effect [%]
1,Cc1nc(C2CCNCC2)cc(N2CCOc3ccccc3C2)n1,-3.992
2,COc1ncc(-c2nccn2CCN(C)C)cn1,-13.85
3,CCn1ncc2c1C(COCC1CC1)N(Cc1cnn(C)c1)CC2.O=C(O)C(F)(F)F.O=C(O)C(F)(F)F.O=C(O)C(F)(F)F (centres undefined),-14.36
4,COc1c(Cl)cc(C(=O)NCCNc2ncccn2)cc1Cl,11.68
5,Fc1cnc(N2CC[C@@H](N3CCOCC3)[C@@H]2Cc2cccnc2)nc1.O=C(O)C(F)(F)F.O=C(O)C(F)(F)F,-8.935
6,CN(C)C(=O)N1CCO[C@@H]2CC(COCc3cccnc3)C[C@H]21.O=C(O)C(F)(F)F (some centres undefined),103.1
7,CN(C)S(=O)(=O)NCc1cccnc1Oc1ccc(F)c(F)c1,-7.83
8,CCS(=O)(=O)NCC1CCN(c2cnccn2)CC1,106
9,CS(=O)(=O)CCNCc1ccc(OCc2cscn2)cc1,-7.403
10,CC(C)(C)n1nc(C(=O)NC2CCN(CC(N)=O)CC2)cc1C1CC1,128.2
11,CC(=O)N1CCC(NC(=O)CN2CCCc3c(F)ccc(C)c32)CC1,96.3
12,CCc1ccc(C2COCCN2C(=O)NCc2cccc(C#N)c2)o1 (centres undefined),-15.12
13,COCCNC(=O)[C@@H](C)[C@@H]1CCc2c(C)cc(OCC(=O)O)c(C)c2C1,-3.996
14,COc1c(CNCc2cccnc2OC(C)C)c(C(C)C)nn1C,2.472
15,Cc1ccccc1C(C(=O)N(Cc1cnn(C)c1)CC(C)C)N(C)C (centres undefined),-6.978
16,Cc1cc(C)cc(C(=O)NCCCC2(C3OCCO3)CCOCC2)c1,11.75
17,Cc1ccc(CN2CCc3onc(C(=O)NC(C)C)c3C2)o1.O=C(O)C(F)(F)F,106.2
18,O=C1CN(c2ccc(CNc3cncc(-n4cccn4)n3)cc2)CCN1,17.5
19,Cc1nc(C)n(CC2CN(Cc3cccnc3)CCO2)n1 (centres undefined),5.869
20,CC1CCCN(C(=O)c2cn(-c3ccc(C(F)(F)F)cn3)nn2)C1 (centres undefined),-4.176
21,COc1cccc2c1OCC(C(=O)NCCCn1nc(C)c(Cl)c1C)C2 (centres undefined),-39.79
22,Cc1ncnc(N2CCN(C(=O)C3CC4(CCNCC4)CN3)CC2)c1C (centres undefined),-0.6445
23,CN(C)C(=O)CCC(=O)NCc1cccnc1-n1cnc2ccccc21,-4.725

row,SMILES,Percent Effect [%]
1,CCn1ccnc1-c1nccn1-c1ccccc1CN1CCOCC1,-5.226
2,NCc1ccc(N2CCN(c3ncccn3)CC2)c(F)c1,3.698
3,CCN(Cc1ccc2c(c1)OCO2)Cc1nc(C)no1,5.817
4,Cc1nc(CN2CCC3(CCCN(Cc4cnn(C)c4)C3)C2=O)cs1.O=C(O)C(F)(F)F.O=C(O)C(F)(F)F (centres undefined),12.7
5,CCc1nsc(NC2CCOC3(CCCC3)C2)n1 (centres undefined),-3.423
6,c1ccc(-c2nnc(N3CCCC4(CCOC4)C3)s2)cc1 (centres undefined),56.2
7,Fc1ccc(C2(NCc3ccccc3)CCOCC2)cc1,-10.48
8,CCSCc1cccc(NC(=O)N(C)Cc2ncnn2C)c1,-22.36
9,Cc1cnn(CCNCCCOc2ccc(C#N)cc2)c1,4.876
10,Nc1nc2nc(C3CCCN(C(=O)c4cncs4)C3)ccc2s1 (centres undefined),108.5
11,COc1nc2c(cc1C(=O)N1C[C@H](N)C[C@H]1C(=O)NC(C)C)CCC2,-26.43
12,O=C(O)C(F)(F)F.O=C(O)C(F)(F)F.c1csc(CN2C[C@@H]3OCCN(CC4CCCO4)[C@@H]3C2)c1 (some centres undefined),-7.067
13,Cl.c1cc(CNCc2ccc(Cn3cncn3)cc2)c2c(c1)OCCO2,98.52
14,COCC1CC2(CCNCC2)CN1Cc1csc(C)n1.O=C(O)C(F)(F)F.O=C(O)C(F)(F)F (centres undefined),-1.413
15,Cc1csc(N2CCN(C(=O)c3cc(C4CC4)[nH]n3)CC2)n1,-15.84
16,CCn1cnnc1CNC(=O)Cc1ccc2c(c1)OCCO2,101.5
17,O=C(c1ccccn1)N1CC[C@H]2C(=O)N(c3ccsc3)CCO[C@H]2C1,-15.02
18,C[S+]([O-])c1nncn1CCc1ccccc1 (centres undefined),-4.603
19,Cc1nc(O)c2nnn(C[C@H]3CCCN3C(=O)c3ccccc3C)c2n1,143.4
20,CSc1cccc(CN2CCC(CCC(=O)Nc3ccccc3)CC2)c1,5.512
21,Cc1nnc([C@@]23CCO[C@@H]2CCN(Cc2nccs2)C3)o1,93.98
22,CCS(=O)(=O)c1ccc2oc([C@H]3CCN(Cc4ccccc4)C3)nc2c1,-9.259
23,CCc1ccc2nc(C)cc(C(=O)NC3CCC(=O)N(C)C3)c2c1 (centres undefined),-60.56

row,SMILES,Percent Effect [%]
1,CC(C)N(C)[C@@H]1CCN(Cc2ccoc2)[C@H]1Cc1ccccc1,-14.75
2,COc1cccc(N2CC3(CCN(c4ccncn4)C3)CC2=O)c1 (centres undefined),-12.13
3,Cc1cnc(N2CCCC(c3ccccc3)C2)nc1-c1ncnn1C (centres undefined),-17.16
4,COc1cc(F)ccc1N1CCN(Cc2nc(C)c(C)o2)CC1,-8.318
5,CNC(=O)C1(c2cnccn2)CCCN1C(=O)c1c(F)cccc1F (centres undefined),94.23
6,COc1ccc(CN2CCC3(CCCNC3)C2)cc1Cn1cccn1 (centres undefined),-22.52
7,Clc1cc(NCc2ccncc2)nc2[nH]ccc12,93.22
8,O=C(O)C(F)(F)F.O=C(c1cc[nH]n1)N1CC[C@@H]2CN(Cc3ccncc3)S(=O)(=O)[C@@H]2CC1,-5.267
9,COCC1(CNC(=O)[C@@]23CNC[C@@H]2CN(C2CCCC2)C3)CC1,-67.22
10,CCCC(C#N)NC(=O)c1sccc1CC (centres undefined),99.07
11,Cc1ccnc(OC[C@]23COC[C@H]2CN(C(=O)C2=CCCCC2)C3)n1,104.7
12,COC(=O)CCC(=O)N1CCc2nc(C(=O)N3CCOCC3)sc2CC1,-7.844
13,CN(C)S(=O)(=O)c1csc(C(=O)N2CCSCC2)c1,-1.993
14,CCn1cnnc1CNC(=O)N1CCOCC1,-3.836
15,CC(C)(C)OC(=O)NC(C)(C(N)=O)c1cccc(Cl)c1 (centres undefined),178.1
16,CC(=O)N1CC[C@H]2[C@H](C[C@@H](CN3CCCC3)N2c2nccs2)C1.O=C(O)C(F)(F)F.O=C(O)C(F)(F)F,95.98
17,OCCNc1nccc(-c2cn3nccc3nc2C2CCCCC2)n1,109.1
18,Cc1ccc(CN2CCOCC2)cc1NCc1ccsc1,-9.351
19,CCOC(C)C(=O)NCc1ccc(N(C)C)cc1 (centres undefined),106.9
20,CNS(=O)(=O)c1cccc(C(C)NCc2ccc(C)o2)c1 (centres undefined),-6.612
21,CN(Cc1ccccc1)CC(O)Cn1cnc2c(cnn2C)c1=O (centres undefined),-10.76
22,COCCCN1CCC(NC(=O)C(C)C)CC1,12.3
23,CN1C(=O)C[C@@H]2[C@@H]1CCN2C(=O)c1ccc[nH]1,-0.2597
